Screening results from PubChem.
D2 PAM-1 = HTS Assay for Positive Allosteric Modulators of the Human D2 Dopamine Receptor: Primary Screen for Potentiators | HEK293 T-REx D2, calcium flux, EC20 dopamine potentiation | potentiation, % at 10 µM | actives 0.34% (n = 340,000) | AID 485347, 2010;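 active = potentiation over 3 SD above the plate norm, cut at about 30% in these data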; note: 0% is about no effect
Target sequence (P14416 whole entry, looked up): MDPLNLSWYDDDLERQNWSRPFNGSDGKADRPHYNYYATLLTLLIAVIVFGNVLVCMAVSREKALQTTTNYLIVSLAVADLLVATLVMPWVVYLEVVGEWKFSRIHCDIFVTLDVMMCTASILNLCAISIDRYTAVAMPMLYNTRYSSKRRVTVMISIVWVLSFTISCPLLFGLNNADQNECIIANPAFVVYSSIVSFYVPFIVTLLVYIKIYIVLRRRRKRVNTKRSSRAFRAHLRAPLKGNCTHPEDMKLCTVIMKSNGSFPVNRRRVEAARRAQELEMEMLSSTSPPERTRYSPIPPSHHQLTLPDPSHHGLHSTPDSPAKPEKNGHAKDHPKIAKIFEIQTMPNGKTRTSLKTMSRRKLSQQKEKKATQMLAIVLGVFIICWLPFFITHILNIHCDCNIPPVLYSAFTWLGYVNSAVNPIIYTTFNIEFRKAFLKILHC
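Using a no-wash calcium dye in inducible, force-coupled HEK293 Trex cells expressing D2, we tracked fluorescence each second for 180 s after compound, then for 180 s after EC20 dopamine to detect augmented signalling.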
D2 PAM-2 = Beta-Arrestin HTS for Positive Allosteric Modulators of the Human D2 Dopamine Receptor: Potentiators; D(2) dopamine receptor (Homo sapiens), P14416; DiscoveRx D2 beta-arrestin cells, luminescence, 90 min; 100% = 57 uM dopamine signal; potentiation, % (concentration not given with the values); actives 0.23% (n = 360,000); in the data active = potentiation above about 50%; inconclusive = mostly about 30% to 49%
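PathHunter beta-arrestin assay in DiscoveRx D2 cells. Compounds were added with an EC20 of dopamine (50 nM final) for 90 min at 37 deg C. Luminescence was read 1 h after detection reagent, with 57 uM dopamine as the EC100 control.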
Apoferritin bind = qHTS Assay for Identification of Novel General Anesthetics; Potency, µM (doses to about 77.5 µM), without a hit: at the top dose activity change, negative = displacement, actives largely listed as inhibitors; apoferritin/1-aminoanthracene competitive binding, fluorescence; actives 0.074% (n = 350,000); AID 485281, 2010; active = well fitted inhibition curve with a large enough effect; inconclusive = small, poorly fitted or top-dose-only effect; inactive = no such curve, though single readings can be large or run the other way; note: potency is the fitted concentration of half-maximal effect; % is set by controls: 0 for no effect and ±100 for the full control effect; nearly all actives have a fitted effect of over 20% in size
Target sequence (P02791 2-175 limits assumed): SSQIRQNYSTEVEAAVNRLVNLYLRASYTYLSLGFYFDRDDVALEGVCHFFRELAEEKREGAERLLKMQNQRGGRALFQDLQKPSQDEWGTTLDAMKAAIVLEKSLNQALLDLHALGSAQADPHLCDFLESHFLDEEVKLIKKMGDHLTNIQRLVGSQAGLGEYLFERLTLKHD
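Probe: 1-aminoanthracene (50% saturated, PBS). Protein: horse-spleen apoferritin, 10 uM. Incubation: 10 min, room temperature. Detection: 380 nm excitation, 535 nm emission. Analysis: normalized response, four-parameter Hill.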
D2 antag = HTS Assay for Allosteric Antagonists of the Human D2 Dopamine Receptor: Primary Screen for Antagonists; D(2) dopamine receptor (Homo sapiens), P14416; HEK293 TREx D2 cells, calcium flux, dopamine EC80; inhibition, % at 10 µM; actives 2% (n = 340,000); AID 485344, 2010; in the data active = inhibition above about 30%; inactive = below that, where a call was filed; note: 0% is about no effect
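Overnight-induced (tetracycline, 30 C) HEK293 T-REx cells carrying force-coupled D2 receive a no-wash calcium dye, then compound, then EC80 dopamine at 180 s; signals are read kinetically throughout.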
D2 ag-1 = Beta-Arrestin HTS for Positive Allosteric Modulators of the Human D2 Dopamine Receptor: Agonists | activation, % (test concentration not listed) | actives 0.084% (n = 360,000) | DiscoveRx PathHunter D2 beta-arrestin, luminescence, 90 min; 100% = 57 uM dopamine signal | D(2) dopamine receptor (Homo sapiens), P14416; in the data active = activation above about 40%; inconclusive = between about 15% and that limit
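Agonist mode: compounds alone added to overnight-plated D2 PathHunter cells for 90 min at 37 C, with 57 uM final dopamine (EC100) defining full response. Beta-arrestin recruitment detected by chemiluminescent reagent, read after 1 h at ambient temperature.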
D2 ag-2 = HTS Assay for Allosteric Agonists of the Human D2 Dopamine Receptor: Primary Screen for Agonists; actives 0.53% (n = 340,000); activation, % at 2 µM; HEK293 T-REx D2 cells, calcium flux agonist mode; D(2) dopamine receptor (Homo sapiens), P14416;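 active = activation over 3 SD above normal in the single-dose calcium agonist read, cut at about 30% in these data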; note: 0% is about no effect
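Agonism is scored from calcium flux in a force-coupled, inducible HEK293 cell line expressing D2, read kinetically for 180 s after compound addition against dopamine controls.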
The depositor's hits bear a star; ? = inconclusive; . = not tested or not shown. In the library only some 2.5% were active in any assay of this set; here they are far more common.

SMILES	D2 PAM-1	D2 PAM-2	Apoferritin bind	D2 antag	D2 ag-1	D2 ag-2
CCOc1ncccc1C(=O)OCC(=O)Nc1cc(S(=O)(=O)N2CCOCC2)ccc1C	-2	-1	-7%	11	-3	-2
Cc1cc(NC(=O)c2ccc(C(C)(C)C)cc2)no1	.	5	.	.	5	.
CC(C)CC(=O)Nc1ccc(C(=O)CN2CCN(c3ccc(O)cc3)CC2)cc1	31*	5	-5%	0	6	0
CCOC1OC(=O)C(Cl)=C1Nc1ccc(C)cc1 (configuration not stated)	-1	-7	-5%	3	-2	-1
CCN(CC)S(=O)(=O)c1cc(NC(=O)C(C)N2CCN(c3ccccn3)CC2)ccc1C (configuration not stated)	-21	5	-9%	15	4	35*
N/C(Cc1ccc(Cl)c(Cl)c1)=N\OC(=O)c1ccc(Br)o1	-11	60*	-11%	2	?	1
CCC(=O)N1CCc2cc(S(=O)(=O)CCC(=O)NCc3ccc(C)cc3)ccc21	-5	-10	2%	0	0	0
COc1ccc(OC)c(-c2cc(C(=O)NCc3ccc(Cl)cc3)no2)c1	-13	-19	-12%	62*	-3	1
CS(=O)(=O)N1CCCC(C(=O)NCCCN2CCC(Cc3ccccc3)CC2)C1 (configuration not stated)	-30	-24	2%	46*	-1	1
CCS(=O)(=O)N1CCC(C(=O)NCCCN2CCC(Cc3ccccc3)CC2)CC1	-10	-4	-9%	5	0	1
CSc1cccc(NC(=O)CCCNC(=O)c2ccc(Cl)cc2)c1	-23	-14	-16%	45*	-2	-1
Oc1ccc(NCc2ccccc2OCc2ccccc2F)cc1	5	115*	?	17	14	0
COc1ccccc1CNC(=O)Cc1ccc(C)cc1	-2	-6	-8%	-19	2	0
Cc1ccc(SCC(=O)Nc2ccc(C(=O)Nc3ccc(O)cc3)cc2)cc1	3	-5	-3%	72*	-3	-1
CN1CCN(c2nc(-c3ccccc3)cc(C(F)(F)F)n2)CC1	-7	-36	-19%	75*	-3	-1
COC(=O)c1[nH]c2ccc(Cl)cc2c1NC(=O)Oc1ccccc1	5	68*	72%	-14	8	0
OCCN1CCN(c2ncnc3c2ncn3[C@H]2CN(Cc3ccc(Cl)cc3)C[C@@H](CO)O2)CC1	.	-1	.	.	-2	.
Cc1c(O)c(CN2CCCCC2)cc2c1oc(=O)c1ccccc12	-13	-52	-8%	66*	-2	-1
Cc1sc2nc(CSCC(=O)Nc3c(F)cccc3F)[nH]c(=O)c2c1C	4	7	.	2	-2	0
CCOC(=O)C1(CCOC)CCN(Cc2nc(C(C)C)cs2)CC1	-3	-9	-5%	33*	1	-2
Cc1cc(C(F)(F)F)c(C#N)c(=O)[nH]1	3	0	1%	-19	5	1
Fc1ccc(-n2cc(CNCCc3ccccn3)c(-c3ccccc3Cl)n2)cc1	-31	-16	?	79*	4	-3
O=C(CN1CCCCCC1)Nc1ccc(Br)cc1	-23	-19	-22%	77*	7	2
COc1cccc(-c2nnc(SCC(=O)N(C(C)C)C(C)C)o2)c1	31*	-11	-5%	-1	-2	0
CC1=CC(C)(C)Nc2ccc(OC(=O)c3ccco3)cc21	1	51*	?	-3	7	1
SMILES	D2 PAM-1	D2 PAM-2	Apoferritin bind	D2 antag	D2 ag-1	D2 ag-2
O=C(NCc1ccccc1)Nc1cccn(Cc2ccccc2Cl)c1=O	-7	-4	?	33*	-3	-2
CSc1cccc(CN2CCN(CCc3ccccc3)C(CCO)C2)c1 (configuration not stated)	-30	-42	-9%	27	-2	0
COc1ccccc1CNCC(O)Cn1c2ccccc2c2ccccc21 (configuration not stated)	5	-2	9%	42*	1	3
O=C(NC1CC1)C1CCN(S(=O)(=O)c2ccc(Cl)cc2)CC1	6	-5	4%	32*	1	0
CC(=O)Nc1cccc(NC(=O)Nc2cccc3ccccc23)c1	-12	-9	-17%	46*	2	0
CCOc1ccc(N(CC(=O)NCCc2ccc(Cl)cc2)S(=O)(=O)c2c(C)[nH]c(=O)[nH]c2=O)cc1	32*	-2	-8%	2	1	-2
O=C(CN1CCN(c2ccc(O)cc2)CC1)Nc1ccc(S(=O)(=O)N2CCCC2)cc1	.	28	.	.	49*	.
CC(C)OC(=O)c1ccc(COC(=O)CNC(=O)c2ccco2)cc1	-16	-6	2%	11	-3	-1
Cc1cccc(NC(=S)N(CCCN2CCOCC2)C(C)c2cc3ccccc3o2)c1 (configuration not stated)	-10	-17	-2%	35*	-7	0
Cc1cc(NS(=O)(=O)c2ccc(NC(=O)c3ccc([N+](=O)[O-])s3)cc2)nc(C)n1	.	60*	.	.	12	.
CSc1nnc(NC(=O)c2nc(S(=O)(=O)Cc3ccccc3)ncc2Cl)s1	-2	-8	3%	16	1	0
CCCCCC/C=C/c1ccc([C@H]2[C@H]3C=CC[C@@H](C)[C@@H]3C(=O)N2Cc2ccccc2)c(F)c1	8	-2	11%	-22	-3	0
c1ccc(Nc2ccccc2Nc2ccccn2)nc1	27	-10	-14%	34*	-1	0
CC(=O)Nc1ccc(NC(=O)C2CCN(S(=O)(=O)c3cccc4nonc34)CC2)cc1	21	-1	-19%	10	2	0
CCOc1ccc(CCNC(=O)Cn2ncn3nc(-c4ccc(OC)cc4)cc3c2=O)cc1	-1	-3	-6%	-12	0	0
Cc1c(Cl)cccc1NC(=O)CSc1nc2c(c(=O)[nH]1)CCCC2	-1	.	5%	-3	.	-1
CCOC(=O)c1cccc(NC(=O)COc2ccc([N+](=O)[O-])cc2)c1	.	-17	?	.	0	.
CCCN(CCC)C(=O)c1ccc2c(c1)OCO2	-4	-4	-4%	0	-4	1
CCOc1ccccc1N1CCN(C(=O)c2ccc(-c3ccc(OC(C)=O)cc3)cc2)CC1	0	-4	-9%	31*	-1	-2
FC(F)(F)c1ccc(N2CCOCC2)c(NC2=NCCCCC2)c1	-11	-2	-8%	-10	2	0
